What was measured:
Assay in all cases: DAPPL (digital affinity profiling via proximity ligation, sequencing); 10 mM Tris-HCl pH 7.5, 50 mM NaCl, 1 mM DTT, 4% glycerol, room temperature, 30 min; GST-TFs on glutathione beads, 16-mer random dsDNA library, 0.1% formaldehyde crosslink after washing; high values mean tight binding
FLI1 = biological target: T1, FLI1 (Homo sapiens, UniProt Q01543 1-452); conditions: protein: recombinant; tags: N-terminal GST; dsDNA, one strand shown
T1 sequence: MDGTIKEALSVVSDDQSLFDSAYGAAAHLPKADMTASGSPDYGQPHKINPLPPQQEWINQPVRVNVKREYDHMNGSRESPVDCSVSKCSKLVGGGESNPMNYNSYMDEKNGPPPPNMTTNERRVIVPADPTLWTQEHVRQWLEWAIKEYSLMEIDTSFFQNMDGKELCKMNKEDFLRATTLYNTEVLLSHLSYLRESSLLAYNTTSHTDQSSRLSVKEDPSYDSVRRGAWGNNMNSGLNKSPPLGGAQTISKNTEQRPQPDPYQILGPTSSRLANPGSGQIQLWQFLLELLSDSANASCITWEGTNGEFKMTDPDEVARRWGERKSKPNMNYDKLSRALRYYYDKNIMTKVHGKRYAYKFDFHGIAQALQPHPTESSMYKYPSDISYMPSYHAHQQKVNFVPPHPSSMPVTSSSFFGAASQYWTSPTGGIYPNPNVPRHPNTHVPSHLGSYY
Summary of the method: (§1)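 The binding signal reported is, for every hexamer, its read frequency for a factor over its read frequency for the tag-only sample. Reads came from pools of yeast-expressed, GST-fused human transcription factors on glutathione beads, barcoded with DNA and mixed with that sample, which were incubated with 200 nmole of a random double-stranded 16-mer DNA library in Tris/NaCl/DTT/glycerol buffer at room temperature for 30 min. After washing, the pools were crosslinked with 0.1% formaldehyde, proximity-ligated with BsaI/T4 ligase for 1 h at 37 °C, PCR-amplified and sequenced on an Illumina NextSeq500.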

ELK1 = biological target: T2, ELK1 (Homo sapiens, UniProt P19419 1-428); conditions: protein: recombinant; tags: N-terminal GST; dsDNA, one strand shown
T2 sequence: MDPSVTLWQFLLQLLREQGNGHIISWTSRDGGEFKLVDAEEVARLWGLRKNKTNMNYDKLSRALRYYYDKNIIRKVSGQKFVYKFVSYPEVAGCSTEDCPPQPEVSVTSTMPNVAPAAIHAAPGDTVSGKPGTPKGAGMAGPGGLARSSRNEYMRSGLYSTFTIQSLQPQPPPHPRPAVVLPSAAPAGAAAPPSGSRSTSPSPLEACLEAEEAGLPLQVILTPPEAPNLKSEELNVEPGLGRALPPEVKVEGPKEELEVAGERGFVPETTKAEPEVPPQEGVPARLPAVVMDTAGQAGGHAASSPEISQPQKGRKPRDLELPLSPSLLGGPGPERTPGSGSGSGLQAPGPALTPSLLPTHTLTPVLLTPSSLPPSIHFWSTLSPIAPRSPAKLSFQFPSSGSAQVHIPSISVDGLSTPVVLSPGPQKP
Summary of the method: as §1

GABPA = biological target: T3, GABPA (Homo sapiens, UniProt Q06546 1-454); conditions: protein: recombinant; tags: N-terminal GST; dsDNA, one strand shown
T3 sequence: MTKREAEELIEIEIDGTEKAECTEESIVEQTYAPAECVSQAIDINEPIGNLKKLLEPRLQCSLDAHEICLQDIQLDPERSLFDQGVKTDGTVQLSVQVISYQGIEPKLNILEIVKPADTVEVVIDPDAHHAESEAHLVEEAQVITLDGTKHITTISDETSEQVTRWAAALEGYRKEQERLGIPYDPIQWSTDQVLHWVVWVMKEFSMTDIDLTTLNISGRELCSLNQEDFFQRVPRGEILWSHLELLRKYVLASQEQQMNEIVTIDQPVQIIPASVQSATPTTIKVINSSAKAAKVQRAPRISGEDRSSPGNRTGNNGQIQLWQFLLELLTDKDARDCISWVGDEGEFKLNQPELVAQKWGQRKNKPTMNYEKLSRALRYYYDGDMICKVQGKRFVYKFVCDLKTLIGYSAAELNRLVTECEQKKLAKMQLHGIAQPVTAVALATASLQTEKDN
Summary of the method: as §1

ERG = biological target: T4, ERG (Homo sapiens, UniProt P11308 1-479); conditions: protein: recombinant; tags: N-terminal GST; dsDNA, one strand shown
T4 sequence: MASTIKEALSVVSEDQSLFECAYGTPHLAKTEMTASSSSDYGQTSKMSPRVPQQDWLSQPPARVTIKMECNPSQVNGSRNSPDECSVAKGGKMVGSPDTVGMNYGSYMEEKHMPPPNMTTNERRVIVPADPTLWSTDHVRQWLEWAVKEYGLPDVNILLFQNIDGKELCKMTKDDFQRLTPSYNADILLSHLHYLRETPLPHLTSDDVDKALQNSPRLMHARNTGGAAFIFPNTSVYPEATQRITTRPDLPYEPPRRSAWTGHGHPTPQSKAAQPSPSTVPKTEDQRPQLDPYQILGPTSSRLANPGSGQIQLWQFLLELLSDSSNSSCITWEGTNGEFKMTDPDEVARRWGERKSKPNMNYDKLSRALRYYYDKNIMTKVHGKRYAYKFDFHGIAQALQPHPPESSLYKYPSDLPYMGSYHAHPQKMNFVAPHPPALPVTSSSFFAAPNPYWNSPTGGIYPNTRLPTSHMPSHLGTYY
Summary of the method: as §1

ELF1 = ELF1 (Homo sapiens, UniProt P32519 1-619); conditions: protein: recombinant; tags: N-terminal GST; dsDNA, one strand shown
ELF1, sequence (P32519 whole entry): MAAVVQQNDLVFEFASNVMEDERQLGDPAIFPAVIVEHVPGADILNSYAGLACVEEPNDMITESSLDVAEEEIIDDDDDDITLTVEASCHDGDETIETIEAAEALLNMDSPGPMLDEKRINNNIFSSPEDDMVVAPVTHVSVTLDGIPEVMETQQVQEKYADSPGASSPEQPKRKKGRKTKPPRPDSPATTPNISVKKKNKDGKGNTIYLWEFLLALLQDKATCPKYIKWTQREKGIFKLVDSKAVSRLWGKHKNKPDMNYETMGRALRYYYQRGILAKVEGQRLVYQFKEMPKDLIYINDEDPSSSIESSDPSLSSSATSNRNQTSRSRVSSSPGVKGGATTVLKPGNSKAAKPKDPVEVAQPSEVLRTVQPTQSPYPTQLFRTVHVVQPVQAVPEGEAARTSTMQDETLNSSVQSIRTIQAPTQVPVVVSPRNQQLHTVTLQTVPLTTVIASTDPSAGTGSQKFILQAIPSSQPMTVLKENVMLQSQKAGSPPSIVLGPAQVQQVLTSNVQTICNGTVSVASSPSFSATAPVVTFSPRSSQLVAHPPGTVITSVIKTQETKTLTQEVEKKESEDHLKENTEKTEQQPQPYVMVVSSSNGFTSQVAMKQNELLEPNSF
Summary of the method: as §1

EHF = biological target: T5, EHF (Homo sapiens, UniProt Q9NZC4 1-300); conditions: protein: recombinant; tags: N-terminal GST; dsDNA, one strand shown
T5 sequence: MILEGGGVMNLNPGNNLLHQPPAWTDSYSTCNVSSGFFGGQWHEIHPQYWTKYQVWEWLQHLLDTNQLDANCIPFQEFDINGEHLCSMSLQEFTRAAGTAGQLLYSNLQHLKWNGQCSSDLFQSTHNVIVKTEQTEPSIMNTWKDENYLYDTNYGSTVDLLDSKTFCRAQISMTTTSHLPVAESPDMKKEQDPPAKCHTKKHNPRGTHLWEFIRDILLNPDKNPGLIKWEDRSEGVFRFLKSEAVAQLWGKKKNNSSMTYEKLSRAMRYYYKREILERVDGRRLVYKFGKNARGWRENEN
Summary of the method: as §1

SPI1 = SPI1 (Homo sapiens, UniProt P17947 1-270); conditions: protein: recombinant; tags: N-terminal GST; dsDNA, one strand shown
Summary of the method: as §1

SPIB = SPIB (Homo sapiens, UniProt Q01892 1-262); conditions: protein: recombinant; tags: N-terminal GST; dsDNA, one strand shown
SPIB, sequence (Q01892 whole entry): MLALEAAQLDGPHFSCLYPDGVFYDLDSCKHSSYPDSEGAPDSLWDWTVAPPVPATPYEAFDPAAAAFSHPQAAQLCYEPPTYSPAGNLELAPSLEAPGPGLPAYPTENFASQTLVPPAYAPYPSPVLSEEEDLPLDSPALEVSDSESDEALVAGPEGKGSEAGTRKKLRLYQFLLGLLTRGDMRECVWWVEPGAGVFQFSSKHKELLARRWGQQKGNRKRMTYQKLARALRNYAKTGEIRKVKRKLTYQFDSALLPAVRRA
Summary of the method: as §1

ELK3 = biological target: T6, ELK3 (Homo sapiens, UniProt P41970 1-407); conditions: protein: recombinant; tags: N-terminal GST; dsDNA, one strand shown
T6 sequence: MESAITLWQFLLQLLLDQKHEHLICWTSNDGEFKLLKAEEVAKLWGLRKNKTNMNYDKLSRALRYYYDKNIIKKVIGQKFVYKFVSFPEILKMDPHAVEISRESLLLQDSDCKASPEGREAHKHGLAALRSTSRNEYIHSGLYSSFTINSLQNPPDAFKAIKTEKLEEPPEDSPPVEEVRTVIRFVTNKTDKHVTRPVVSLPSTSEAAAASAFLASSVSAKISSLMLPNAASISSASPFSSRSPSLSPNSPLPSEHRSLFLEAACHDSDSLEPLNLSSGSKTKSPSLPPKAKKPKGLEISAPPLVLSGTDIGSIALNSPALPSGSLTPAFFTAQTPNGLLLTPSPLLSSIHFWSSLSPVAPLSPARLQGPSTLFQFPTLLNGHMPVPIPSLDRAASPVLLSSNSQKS
Summary of the method: as §1

FEV = biological target: T7, FEV (Homo sapiens, UniProt Q99581 1-238); conditions: protein: recombinant; tags: N-terminal GST; dsDNA, one strand shown
T7 sequence: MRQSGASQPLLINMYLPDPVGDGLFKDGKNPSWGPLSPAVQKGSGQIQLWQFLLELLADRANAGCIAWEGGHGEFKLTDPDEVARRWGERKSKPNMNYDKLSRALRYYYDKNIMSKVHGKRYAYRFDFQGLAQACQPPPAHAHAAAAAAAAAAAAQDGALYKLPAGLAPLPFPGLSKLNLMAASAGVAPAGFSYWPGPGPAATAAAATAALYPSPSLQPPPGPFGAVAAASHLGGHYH
Summary of the method: as §1

ETV5 = ETV5 (Homo sapiens, UniProt P41161 1-510); conditions: protein: recombinant; tags: N-terminal GST; dsDNA, one strand shown
ETV5, sequence (P41161 whole entry): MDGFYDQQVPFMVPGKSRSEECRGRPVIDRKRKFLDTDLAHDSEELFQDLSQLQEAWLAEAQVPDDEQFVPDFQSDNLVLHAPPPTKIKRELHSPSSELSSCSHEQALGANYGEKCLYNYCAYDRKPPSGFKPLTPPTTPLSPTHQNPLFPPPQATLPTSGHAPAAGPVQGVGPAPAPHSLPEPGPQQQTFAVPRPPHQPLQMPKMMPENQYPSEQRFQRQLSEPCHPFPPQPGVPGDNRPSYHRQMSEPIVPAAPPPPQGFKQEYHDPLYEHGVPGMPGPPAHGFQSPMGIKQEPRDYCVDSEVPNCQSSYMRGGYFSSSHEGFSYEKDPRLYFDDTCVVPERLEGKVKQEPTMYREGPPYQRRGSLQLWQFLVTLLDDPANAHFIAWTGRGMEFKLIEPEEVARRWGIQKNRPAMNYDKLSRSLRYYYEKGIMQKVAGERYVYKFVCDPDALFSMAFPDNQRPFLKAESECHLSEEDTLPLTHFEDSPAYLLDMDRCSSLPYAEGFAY
Summary of the method: as §1

HSF1 = HSF1 (Homo sapiens, UniProt Q00613 1-529); conditions: protein: recombinant; tags: N-terminal GST; chain copies: 3; dsDNA, one strand shown
HSF1, sequence (Q00613 whole entry): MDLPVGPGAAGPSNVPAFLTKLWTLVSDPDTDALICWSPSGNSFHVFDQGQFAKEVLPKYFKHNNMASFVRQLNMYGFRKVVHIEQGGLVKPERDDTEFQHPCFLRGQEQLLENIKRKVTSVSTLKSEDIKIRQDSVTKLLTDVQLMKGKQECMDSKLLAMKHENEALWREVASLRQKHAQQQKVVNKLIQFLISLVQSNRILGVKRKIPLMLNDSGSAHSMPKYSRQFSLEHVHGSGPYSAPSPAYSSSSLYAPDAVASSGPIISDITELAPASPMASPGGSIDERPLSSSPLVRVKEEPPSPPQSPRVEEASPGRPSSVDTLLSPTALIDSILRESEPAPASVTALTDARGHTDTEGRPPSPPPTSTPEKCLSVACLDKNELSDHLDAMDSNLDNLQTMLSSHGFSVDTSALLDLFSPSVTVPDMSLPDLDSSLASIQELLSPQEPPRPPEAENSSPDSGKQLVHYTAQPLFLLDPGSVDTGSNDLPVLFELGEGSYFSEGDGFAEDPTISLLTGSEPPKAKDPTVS
Summary of the method: as §1

ELF4 = ELF4 (Homo sapiens, UniProt Q99607 1-663); conditions: protein: recombinant; tags: N-terminal GST; dsDNA, one strand shown
ELF4, sequence (Q99607 whole entry): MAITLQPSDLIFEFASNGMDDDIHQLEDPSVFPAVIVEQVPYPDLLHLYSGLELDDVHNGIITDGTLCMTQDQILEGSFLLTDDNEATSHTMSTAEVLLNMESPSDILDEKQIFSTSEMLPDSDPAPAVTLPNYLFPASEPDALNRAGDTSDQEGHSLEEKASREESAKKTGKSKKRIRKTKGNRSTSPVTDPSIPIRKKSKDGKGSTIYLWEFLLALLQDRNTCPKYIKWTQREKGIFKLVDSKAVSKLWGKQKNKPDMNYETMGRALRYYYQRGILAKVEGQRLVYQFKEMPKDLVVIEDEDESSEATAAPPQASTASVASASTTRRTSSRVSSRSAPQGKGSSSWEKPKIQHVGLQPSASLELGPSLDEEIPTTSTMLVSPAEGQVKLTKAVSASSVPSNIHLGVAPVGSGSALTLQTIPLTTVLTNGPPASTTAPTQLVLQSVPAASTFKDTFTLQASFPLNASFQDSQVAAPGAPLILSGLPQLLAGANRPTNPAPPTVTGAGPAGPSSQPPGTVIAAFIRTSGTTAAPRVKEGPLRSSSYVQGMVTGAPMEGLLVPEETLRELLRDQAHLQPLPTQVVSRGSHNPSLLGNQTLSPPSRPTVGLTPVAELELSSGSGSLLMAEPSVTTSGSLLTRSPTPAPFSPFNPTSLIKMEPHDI
Summary of the method: as §1

ELK4 = biological target: T8, ELK4 (Homo sapiens, UniProt P28324-2 1-405); conditions: protein: recombinant; tags: N-terminal GST; dsDNA, one strand shown
T8 sequence: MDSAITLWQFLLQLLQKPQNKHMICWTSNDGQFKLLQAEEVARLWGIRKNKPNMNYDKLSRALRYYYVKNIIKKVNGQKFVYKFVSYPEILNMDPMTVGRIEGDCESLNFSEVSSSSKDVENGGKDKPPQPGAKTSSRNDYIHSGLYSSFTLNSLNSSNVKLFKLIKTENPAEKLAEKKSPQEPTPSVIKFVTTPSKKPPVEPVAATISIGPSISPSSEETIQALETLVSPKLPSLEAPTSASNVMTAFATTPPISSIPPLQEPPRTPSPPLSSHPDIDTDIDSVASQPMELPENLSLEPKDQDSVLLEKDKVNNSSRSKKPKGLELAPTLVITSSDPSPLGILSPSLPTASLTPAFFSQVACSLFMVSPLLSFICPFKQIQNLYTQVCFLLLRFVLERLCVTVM
Summary of the method: as §1

ETV2 = biological target: T9, ETV2 (Homo sapiens, UniProt O00321 1-342); conditions: protein: recombinant; tags: N-terminal GST; dsDNA, one strand shown
T9 sequence: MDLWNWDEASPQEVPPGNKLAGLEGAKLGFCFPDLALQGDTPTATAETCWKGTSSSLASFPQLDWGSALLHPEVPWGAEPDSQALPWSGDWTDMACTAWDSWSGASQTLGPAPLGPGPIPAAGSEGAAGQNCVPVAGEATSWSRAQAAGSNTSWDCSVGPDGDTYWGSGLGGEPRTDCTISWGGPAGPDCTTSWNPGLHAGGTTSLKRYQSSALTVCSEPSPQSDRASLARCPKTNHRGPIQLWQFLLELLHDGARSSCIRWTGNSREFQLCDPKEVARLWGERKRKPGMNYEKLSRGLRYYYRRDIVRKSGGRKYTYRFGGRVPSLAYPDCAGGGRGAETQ
Summary of the method: as §1

ELF3 = biological target: T10, ELF3 (Homo sapiens, UniProt P78545 1-371); conditions: protein: recombinant; tags: N-terminal GST; dsDNA, one strand shown
T10 sequence: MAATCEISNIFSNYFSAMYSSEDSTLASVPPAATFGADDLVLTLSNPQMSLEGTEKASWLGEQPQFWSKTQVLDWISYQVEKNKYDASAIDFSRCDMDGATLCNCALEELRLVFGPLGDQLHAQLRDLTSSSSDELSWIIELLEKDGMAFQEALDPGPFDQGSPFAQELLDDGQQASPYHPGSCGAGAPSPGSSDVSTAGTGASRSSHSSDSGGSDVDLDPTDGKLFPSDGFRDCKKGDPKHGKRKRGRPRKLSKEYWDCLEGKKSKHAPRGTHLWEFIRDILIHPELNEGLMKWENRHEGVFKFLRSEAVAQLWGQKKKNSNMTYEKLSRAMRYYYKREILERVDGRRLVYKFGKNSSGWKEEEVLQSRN
Summary of the method: as §1

CRX = CRX (Homo sapiens, UniProt O43186 1-299); conditions: protein: recombinant; tags: N-terminal GST; dsDNA, one strand shown
CRX, sequence (O43186 whole entry): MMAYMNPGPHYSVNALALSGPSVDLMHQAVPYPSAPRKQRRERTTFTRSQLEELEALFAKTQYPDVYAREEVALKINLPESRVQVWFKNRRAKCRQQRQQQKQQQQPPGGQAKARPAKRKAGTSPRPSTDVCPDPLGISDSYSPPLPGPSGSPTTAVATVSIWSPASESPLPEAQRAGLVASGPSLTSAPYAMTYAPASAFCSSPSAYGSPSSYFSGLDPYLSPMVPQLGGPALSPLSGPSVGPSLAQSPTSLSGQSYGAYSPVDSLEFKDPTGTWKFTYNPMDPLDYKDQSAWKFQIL
Summary of the method: as §1

ETV1 = ETV1 (Homo sapiens, UniProt P50549 1-477); conditions: protein: recombinant; tags: N-terminal GST; dsDNA, one strand shown
ETV1, sequence (P50549 whole entry): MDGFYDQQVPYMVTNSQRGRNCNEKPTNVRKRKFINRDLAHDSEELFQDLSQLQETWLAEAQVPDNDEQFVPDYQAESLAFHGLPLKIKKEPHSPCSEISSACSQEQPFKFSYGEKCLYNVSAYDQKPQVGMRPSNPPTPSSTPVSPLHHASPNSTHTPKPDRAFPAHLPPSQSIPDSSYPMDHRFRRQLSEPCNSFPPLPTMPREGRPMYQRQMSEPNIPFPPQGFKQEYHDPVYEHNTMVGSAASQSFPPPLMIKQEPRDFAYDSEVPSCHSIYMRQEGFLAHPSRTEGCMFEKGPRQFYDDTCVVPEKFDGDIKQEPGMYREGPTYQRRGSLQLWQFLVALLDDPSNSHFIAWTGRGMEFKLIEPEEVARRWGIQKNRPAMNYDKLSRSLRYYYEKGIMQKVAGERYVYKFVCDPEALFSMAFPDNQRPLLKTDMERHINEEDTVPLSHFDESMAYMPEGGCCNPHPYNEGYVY
Summary of the method: as §1

TTCATA
binding signal (FLI1): 1.17 fold enrichment (6-mer frequency, TF over GST control) | binding signal (ELK1): 1.16 fold enrichment (6-mer frequency, TF over GST control) | binding signal (GABPA): 1.18 fold enrichment (6-mer frequency, TF over GST control) | binding signal (ERG): 1.11 fold enrichment (6-mer frequency, TF over GST control) | binding signal (ELF1): 1.19 fold enrichment (6-mer frequency, TF over GST control) | binding signal (EHF): 1.18 fold enrichment (6-mer frequency, TF over GST control) | binding signal (SPI1): 1.18 fold enrichment (6-mer frequency, TF over GST control) | binding signal (SPIB): 1.23 fold enrichment (6-mer frequency, TF over GST control) | binding signal (ELK3): 1.16 fold enrichment (6-mer frequency, TF over GST control) | binding signal (FEV): 1.12 fold enrichment (6-mer frequency, TF over GST control) | binding signal (ETV5): 1.1 fold enrichment (6-mer frequency, TF over GST control) | binding signal (HSF1): 1.05 fold enrichment (6-mer frequency, TF over GST control) | binding signal (ELF4): 1.19 fold enrichment (6-mer frequency, TF over GST control) | binding signal (ELK4): 1.2 fold enrichment (6-mer frequency, TF over GST control) | binding signal (ETV2): 1.06 fold enrichment (6-mer frequency, TF over GST control) | binding signal (ELF3): 1.24 fold enrichment (6-mer frequency, TF over GST control) | binding signal (CRX): 1.2 fold enrichment (6-mer frequency, TF over GST control) | binding signal (ETV1): 1.24 fold enrichment (6-mer frequency, TF over GST control)
